# From the supplement of paper PMC4894684
# Structures can show the parent of a compound that is named as a salt. ± gives the standard deviation of the averaged measurements.
# Test system: Toxoplasma gondii RH (in HFF)
# Assay: parasite growth relative to the screen mean (all compounds = 100%); higher = less inhibition of parasite growth
# Conditions: 5 µM; 72 h; oxygen 21 %
# How it was run: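 Values give growth relative to the screen mean. The screen mean (all compounds) is set at 100%, and two screens were averaged. Compounds at 5 µM final were placed on confluent human foreskin fibroblasts, which were infected within 2 h with RH β-Gal–GFP Toxoplasma (MOI 1:5) and kept 72 h at 21% O2 before a CPRG β-Gal readout against in-plate standard curves.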
row,SMILES,parasite growth
1,"Cc1ccc(OCC(O)C(C)NC(C)C)c2c1CCC2 (stereo not drawn) [ICI-118,551 hydrochloride]",92.9 ± 14%
2,CC(C)(Oc1ccc(Cl)cc1)C(=O)O [Clofibric acid],127 ± 43%
3,COc1ccc(NC(=O)c2ccc(-c3ccc(-c4noc(C)n4)cc3C)cc2)cc1OCCN(C)C,< 0%
4,CN1C(=O)C(Cc2c[nH]c3ccccc23)NC1=S (stereo not drawn) [Necrostatin-1],186 ± 6.6%
5,Fc1ccc(C(c2ccc(F)cc2)N2CCN(C/C=C/c3ccccc3)CC2)cc1 [Flunarizine dihydrochloride],56.3 ± 12%
6,O=C(c1ccc(F)cc1)C1CCN(CCn2c(=S)[nH]c3ccccc3c2=O)CC1 [Altanserin hydrochloride],135 ± 6.3%
7,C[N+]1(C)CCC(OC(=O)C(c2ccccc2)c2ccccc2)CC1,86.5 ± 39%
8,Nc1nnc(Sc2ncc([N+](=O)[O-])s2)s1,116 ± 26%
9,Cn1cc(C(=O)OCC2CCN(CCNS(C)(=O)=O)CC2)c2ccccc21,123 ± 3.8%
10,Cc1nc2c(c(=O)[nH]1)CSCC2,122 ± 32%
11,CCOC(=O)c1ncc2[nH]c3cccc(OC(C)C)c3c2c1C,101 ± 26%
12,"FC(F)(F)c1cc(COC2CCCNC2c2ccccc2)cc(C(F)(F)F)c1 [L-733,060 hydrochloride]",29.6 ± 16%
13,C[C@]12CC[C@@H]3c4ccc(O)cc4C[C@@H](CCCCCCCCC[S+]([O-])CCCC(F)(F)C(F)(F)F)[C@H]3[C@@H]1CC[C@@H]2O (stereo partly drawn),43.7 ± 11%
14,O=C(Nc1ccc([N+](=O)[O-])cc1O)Nc1ccccc1Br,107 ± 21%
15,NC(N)=NC(N)=Nc1cccc(Cl)c1 [m-Chlorophenylbiguanide hydrochloride],133 ± 15%
16,"Nc1nc2c(nc(Br)n2[C@@H]2O[C@@H]3COP(=O)(O)O[C@H]3[C@H]2O)c(=O)[nH]1 [8-Bromo-cGMP, sodium salt]",133 ± 26%
17,O=C(/C=C/c1ccc(O)c(O)c1)OCCc1ccccc1 [Caffeic acid phenethyl ester],105 ± 73%
18,COc1cc2c(cc1OC)-c1cc3nc4ccccc4nc3n1C(C)(C)C2,< 0%
19,COc1cc2c(cc1OC)-c1c/c(=N\c3c(C)cc(C)cc3C)n(C)c(=O)n1CC2 [Trequinsin hydrochloride],124 ± 37%

row,SMILES,parasite growth
1,O=C(NCCNCC(O)COc1ccc(O)cc1)N1CCOCC1 (stereo not drawn) [Xamoterol hemifumarate],117 ± 12%
2,O=C1C(Cl)=C(NCCN2CCOCC2)C(=O)c2ncccc21,25.7 ± 24%
3,CCOc1cc(CC(=O)N[C@@H](CC(C)C)c2ccccc2N2CCCCC2)ccc1C(=O)O [Repaglinide],150 ± 13%
4,C[C@@]1(O)[C@H](O)[C@@H](CO)O[C@H]1n1cnc2c(NC3CCCC3)nc(Cl)nc21,85.3 ± 39%
5,CCCNC(=O)N1N=C(c2ccc(N)cc2)c2cc3c(cc2C1C)OCO3 (stereo not drawn),99.9 ± 32%
6,NS(=O)(=O)c1cccc2c1c([N+](=O)[O-])cc1nc(O)c(O)nc12,144 ± 9.6%
7,O=C(O)CCCc1ccccc1 [sodium 4-Phenylbutyrate],64.6 ± 3.4%
8,c1ccc(N2CCN(CCCOc3ccc4c(c3)OCO4)CC2)cc1 [BP 554 maleate],127 ± 0.98%
9,Cc1cc(C(C)(C)C)c(O)c(C)c1CC1=NCCN1 [Oxymetazoline hydrochloride],196 ± 16%
10,C[C@H](NC[C@H](O)CP(=O)(O)Cc1ccccc1)c1ccc(Cl)c(Cl)c1,108.5 ± 0.57%
11,OC(c1ccccc1)C1CCN(CCc2ccccc2)CC1 (stereo not drawn),70.7 ± 12%
12,CC1CCN=C(N)S1 (stereo not drawn) [AMT hydrochloride],70.6 ± 8.5%
13,CCOC(=O)c1c(C)[nH]c2ccc3c(c12)CN1CCc2cc(OC)ccc2C1O3 (stereo not drawn),16.8 ± 6.5%
14,CN1[C@@H](CC(=O)c2ccccc2)CCC[C@H]1C[C@H](O)c1ccccc1 [Lobeline hydrochloride],179 ± 40%
15,CC(C)NCC(O)COc1ccc(CC(N)=O)cc1 (racemic) [(RS)-Atenolol],103 ± 7.6%
16,CNCCC(Oc1ccc(C(F)(F)F)cc1)c1ccccc1 (stereo not drawn) [Fluoxetine hydrochloride],20.9 ± 8.2%
17,Nc1ncnc2nc(-c3ccc(N4CCOCC4)nc3)cc(-c3cccc(Br)c3)c12 [ABT 702 dihydrochloride],100 ± 9.5%
18,N=C(N)SCCc1ccc(OCc2ccc([N+](=O)[O-])cc2)cc1 [KB-R7943 mesylate],< 0%
19,Nc1ccc(-c2nc3ccc(-c4nc5ccc(N)cc5[nH]4)cc3[nH]2)cc1,89.6 ± 5.3%
